This passage reports growth results from PubChem BioAssay (NCI).

What all share (test): NCI-60 one-dose screen, 48 h (100 = growth as untreated, 0 = no growth, -100 = all killed)
Conditions in all cases: 10 µM unless noted

The test system of test [1] is NCI/ADR-RES ovarian.
The subject of test [2] is T-47D breast.
For test [3], the system named is BT-549 breast.
For test [4], the system named is MDA-MB-435 melanoma.
The test system of test [5] is SW-620 colon.
The test system of test [6] is MCF7 breast.
Test [7] deals with HCT-116 colon.
Test [8] relates to HCC-2998 colon.
Test [9] relates to KM12 colon.

About 83,000 compounds went through this panel and 20% of them were active in at least one assay; those are over-represented in the sample as a whole.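 Results are percent growth after 48 hours of single-concentration exposure. 100 means growth as in untreated cells, lower positive values show inhibition; negative values down to -100 show cell death.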 Values without a mark were called inactive. Calls of active or inactive are those of the source. How the source made its calls: active means growth percent below 10; inactive means the rest.

As to `CC(C)(NC(=O)O[C@@H]1CN2CCC1CC2)c1csc(-c2ccc(F)cc2)n1`, the growth in test [1] was 96.8%; in test [2], 88.3%; in test [3] it was 101%; in [4], 99.1%; in [5] it was 99.2%; in test [6] it was 90.3%. Also, the growth in [7] is 95.5%; in [8], 102%; in test [9] it was 101%.

Turning to `CN1CC(=O)N(O)C1(C)c1cccnc1` (centres undefined), the growth in test [1] is 104%; in test [2], 93.4%; in [3], 95.7%; in test [4] it was 97.4%; in [5], 111%; in test [6], 98.7%. Further, the growth in [7] was 102%; in test [8], 98.7%; in test [9], 108%.

Take `O=[N+]([O-])CC(c1ccccc1Cl)c1c(-c2ccccc2)[nH]c2ccccc12` (centres undefined): the growth was 25.5% in [1]; 22.1% in test [2]; 37.3% in test [3]; -9.48% (active) in test [4]; 25.2% in [5]; 21.8% in test [6]. Further, the growth in test [7] is 20.3%; in test [8], 71.3%; in [9], 26.8%.

As to `CCCCCSC1C2C(=O)C(Br)=CC13CCNc1c(O)c4c5c(c13)=[N+]2CCC=5C=N4` (centres undefined), the growth in test [1] was 29.1%; in test [2], -48.2% (active); in test [3], 36.1%; in [4], -81.1% (active); in test [5], -54.5% (active); in [6] it was -54.9% (active). Moreover, the values for the growth in [7], in test [8] and in [9] were -92.3% (active), -68.4% (active) and 2.34% (active), respectively.

As for `CC12CC=CCC1CCC1C2CCC2(C)C(c3ccc(=O)oc3)CCC12O` (centres undefined), the growth in [1] was -41.1% (active); in [2], -4.1% (active); in test [3], -65.4% (active); in test [4], -89.1% (active); in test [5], -58.9% (active); in test [6] it was -21.6% (active). Further, the results for the growth in [7], in [8] and in test [9] were -67.1% (active), -10.9% (active) and -49.5% (active), respectively.

For `CCOC(=O)[C@@H](C)C[C@H](Cc1ccccc1)NC(=O)c1csc([C@@H](C[C@H](C(C)C)N(C)C(=O)[C@@H](NC(=O)[C@H]2C[C@H](O)CCN2C)C(C)C)OC(C)=O)n1`, the growth was 45.3% in [1]; 79.4% in test [2]; -31.9% (active) in [3]; -40.9% (active) in test [4]; 25.1% in test [5]; 20% in [6]. The growth was -12.6% (active) in [7], 19.6% in test [8] and 5.96% (active) in test [9].
